Experimental findings from PubChem BioAssay (NCATS) are described below.

SMILES strings stand for the structures. Results filed as inconclusive are left out. Activity calls are given as the source filed them. Unless noted, calls come from the whole dose curve; as a rule, active = well fitted curve in either direction with a large enough effect (not every such curve was filed as active); inconclusive = small, poorly fitted or top-dose-only effect, or another doubt; inactive = flat fitted curve, though single readings scatter. Some results are limits rather than exact numbers.

The target of experiment [1] is Lysosomal acid glucosylceramidase (Homo sapiens) (UniProt P04062). Kind of experiment: Glucocerebrosidase-p2 (AID 348; in the data active = potency below about 10 µM; note: potency is the fitted concentration of half-maximal effect). The following applies: purified GBA, blue fluorogenic substrate, 40 min. The method, boiled down: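 Normal human glucocerebrosidase (0.2 nM) with blue fluorogenic substrate (80 uM final) in citrate/phosphate pH 5.9 with 10mM sodium taurocholate, 0.01% tween-20; 40 min RT, NaOH/glycine stop; fluorescence Ex 365/Em 440; AC50 from a titration from 0.6 nM upwards.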
Chain of Lysosomal acid glucosylceramidase (Homo sapiens) (P04062 whole entry, looked up): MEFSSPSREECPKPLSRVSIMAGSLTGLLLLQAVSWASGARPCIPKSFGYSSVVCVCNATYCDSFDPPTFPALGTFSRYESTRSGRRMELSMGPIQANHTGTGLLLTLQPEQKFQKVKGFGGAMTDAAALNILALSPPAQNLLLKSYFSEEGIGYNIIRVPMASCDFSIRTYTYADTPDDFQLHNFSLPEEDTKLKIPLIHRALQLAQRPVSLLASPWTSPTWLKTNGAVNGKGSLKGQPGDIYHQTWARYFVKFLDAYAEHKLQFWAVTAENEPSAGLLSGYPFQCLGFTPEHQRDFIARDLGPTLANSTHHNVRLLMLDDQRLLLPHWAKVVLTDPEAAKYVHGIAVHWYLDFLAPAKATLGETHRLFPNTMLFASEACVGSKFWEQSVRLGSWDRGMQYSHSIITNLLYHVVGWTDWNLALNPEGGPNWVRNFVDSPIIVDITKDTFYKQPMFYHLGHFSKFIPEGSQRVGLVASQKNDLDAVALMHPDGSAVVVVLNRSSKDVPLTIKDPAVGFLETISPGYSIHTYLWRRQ

The nature of experiment [2]: AP1 Signaling Pathway (AID 357).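 Note: ME-180 reporter cells stimulated with EGF at its EC50 level; % is set by controls: 0 for no effect and ±100 for the full control effect.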 Particulars: ME-180 AP-1-bla reporter, EGF-induced, beta-lactamase ratio, 5 h; at 7.69 µM (top of the series) unless noted. The method, boiled down:
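AP-1-bla ME-180 cells, Opti-MEM + 0.5% dialyzed FBS, plated overnight 37 °C. Cpd titration + EC50 EGF, 5 h 37 °C. CCF4 2.5 h RT; ex 405, em 460/530 ratio → %activity, AC50.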

The target of experiment [3] is Cytochrome P450 1A2 (Homo sapiens) (UniProt P05177). Kind of experiment: p450-cyp1a2 (AID 410; calls by dose curve; note: potency is the fitted concentration of half-maximal effect;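 for activity change, negative = inhibition: -100% = full effect of reference inhibitor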). Particulars: recombinant CYP1A2, luciferin-ME demethylation, luminescence; series mostly up to 57 µM. The procedure, abridged:
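Read-out is luminescence from luciferin produced by CYP1A2 demethylation of Luciferin-ME (100uM, at Km). Detection reagent stopped the 60 min NADPH-dependent reaction; signals were normalized to 57 uM furafylline.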

Experiment [4] is described as follows: NFAT Signaling Pathway (AID 444).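 Note: carbachol stimulus at about its EC50 of 1 µM final; % is set by controls: 0 for no effect and ±100 for the full control effect.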 Particulars: Jurkat NFAT-bla M1, carbachol, beta-lactamase ratio, 5 h; at 7.69 µM (top of the series) unless noted. The method, boiled down: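 Jurkat cells carrying an NFAT-driven β-lactamase reporter and co-transfected muscarinic M1 receptor were treated with compound plus carbachol (1 uM final, an EC50 level) for 5 h at 37 °C. CCF4 loading followed for 1 h at RT; 460/530 nm ratio gave %activity.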

Experiment [5] is described as follows: Stat Signaling Pathway (AID 446).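 Note: ME-180 cervical cancer cells given 40 pM IL-6 alongside compound; SIE-controlled beta-lactamase reporter measured as 460/530 nm FRET emission ratio; % is set by controls: 0 for no effect and ±100 for the full control effect.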 The following applies: ME-180 (cervical carcinoma) SIE beta-lactamase reporter, IL-6 stimulated, 5 h; at 7.69 µM (top of the series) unless noted. The procedure, abridged:
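Compound effects on IL-6-induced STAT reporter activity were measured in ME-180 cells. After overnight culture, cells were co-treated with 40 pM IL-6 for 5 hrs before beta-lactamase substrate loading at room temperature.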

The target of experiment [6] is Glucocorticoid receptor (Homo sapiens) (UniProt P04150). Kind of experiment: GR-EFC Redistribution (AID 451; calls by dose curve; note: potency is the fitted concentration of half-maximal effect). Particulars: CHO-K1 GR-EFC translocation, beta-gal luminescence, 2 h. The procedure, abridged:
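CHO-K1 cells stably expressing nuclear-localized β-gal enzyme acceptor and GR fused C-terminally to the enzyme donor fragment; ligand-driven nuclear translocation restores β-gal by complementation. Compounds titrated up to 46 uM final, 2 h at 37 °C; luminescence read.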

In experiment [7] the target is Mitogen-activated protein kinase 10 (Mus musculus) (UniProt Q61831). Kind of experiment: JNK3 AlphaScreen Assay (AID 530).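 Note: kinase came from lysate of stimulated human HepG2 cells; % is set by controls: 0 for no effect and ±100 for the full control effect.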 The following applies: JNK3 lysate, c-Jun phosphorylation; series mostly up to 57.1 µM. The procedure, abridged: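 Biotinylated GST-cJun(1-79) served as substrate for JNK3 in HepG2 lysates stimulated with IL-1beta and TNF-alpha. ATP was 10 uM final, pH 7.6. Ser73 phosphorylation was quantified by AlphaScreen (680 nm excitation).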

Experiment [8] deals with 3',5'-cyclic-AMP phosphodiesterase 4B (Homo sapiens) (UniProt Q07343). Kind of experiment: qHTS Assay for Inhibitors of PDE-IV (AID 607; active = well fitted activation curve with a large enough effect in the main read-out, with a control signal flat, not every such curve was filed as active; note: % of control where 0% means no effect). Particulars: HEK293 ACTOne CNG channel cells, membrane potential fluorescence; series mostly up to 22.9 µM. The method, boiled down: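 ACTOne HEK293 cells carry a modified cAMP-gated CNG channel and express endogenous PDE4; plated 1000 cells/well, compounds up to 22.9 uM final. Membrane-potential dye fluorescence (ex 535/em 590) was read; parental cells received 10 uM forskolin + 100 uM RO 20-1724.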
Chain of 3',5'-cyclic-AMP phosphodiesterase 4B (Homo sapiens) (Q07343 whole entry, looked up): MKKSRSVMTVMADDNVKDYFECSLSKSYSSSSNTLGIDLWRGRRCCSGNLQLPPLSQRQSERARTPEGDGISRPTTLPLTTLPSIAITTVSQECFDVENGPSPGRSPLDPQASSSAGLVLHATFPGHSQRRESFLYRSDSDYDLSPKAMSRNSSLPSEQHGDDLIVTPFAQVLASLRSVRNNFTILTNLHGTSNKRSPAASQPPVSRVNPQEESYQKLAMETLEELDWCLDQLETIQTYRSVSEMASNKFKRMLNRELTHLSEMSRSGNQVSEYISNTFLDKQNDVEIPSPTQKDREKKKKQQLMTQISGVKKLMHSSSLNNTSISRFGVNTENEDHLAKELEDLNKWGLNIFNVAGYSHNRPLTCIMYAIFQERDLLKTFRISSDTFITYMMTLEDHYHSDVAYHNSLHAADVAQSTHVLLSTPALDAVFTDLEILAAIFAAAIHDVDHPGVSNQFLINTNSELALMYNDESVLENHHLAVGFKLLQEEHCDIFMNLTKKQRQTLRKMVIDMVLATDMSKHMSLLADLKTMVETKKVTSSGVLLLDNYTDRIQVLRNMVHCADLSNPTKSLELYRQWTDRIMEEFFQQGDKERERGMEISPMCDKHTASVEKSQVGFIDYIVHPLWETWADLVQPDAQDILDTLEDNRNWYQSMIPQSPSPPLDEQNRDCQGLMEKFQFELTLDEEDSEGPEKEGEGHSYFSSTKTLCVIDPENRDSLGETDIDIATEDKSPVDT

In experiment [9] the target is Cytochrome P450 2C9 (Homo sapiens) (UniProt P11712). Kind of experiment: qHTS Assay for Inhibitors and Substrates of Cytochrome P450 2C9 (AID 883; active = well fitted curve in the direction sought with a large enough effect; an effect the other way counts as inactive or inconclusive; note: potency is the fitted concentration of half-maximal effect; nearly all actives have a fitted effect of over 60% in size). Particulars: recombinant CYP2C9, luciferin-H luminescence, 60 min; series mostly up to 57.1 µM. The procedure, abridged: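 A luminogenic readout tracked human CYP2C9 (10nM) converting deoxyluciferin (100uM, at KM) in 25mM KPO4 during 60 min at 37C with regenerated NADPH. Values normalized to 57uM sulphaphenazole as complete inhibition.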
Chain of Cytochrome P450 2C9 (Homo sapiens) (P11712 whole entry, looked up): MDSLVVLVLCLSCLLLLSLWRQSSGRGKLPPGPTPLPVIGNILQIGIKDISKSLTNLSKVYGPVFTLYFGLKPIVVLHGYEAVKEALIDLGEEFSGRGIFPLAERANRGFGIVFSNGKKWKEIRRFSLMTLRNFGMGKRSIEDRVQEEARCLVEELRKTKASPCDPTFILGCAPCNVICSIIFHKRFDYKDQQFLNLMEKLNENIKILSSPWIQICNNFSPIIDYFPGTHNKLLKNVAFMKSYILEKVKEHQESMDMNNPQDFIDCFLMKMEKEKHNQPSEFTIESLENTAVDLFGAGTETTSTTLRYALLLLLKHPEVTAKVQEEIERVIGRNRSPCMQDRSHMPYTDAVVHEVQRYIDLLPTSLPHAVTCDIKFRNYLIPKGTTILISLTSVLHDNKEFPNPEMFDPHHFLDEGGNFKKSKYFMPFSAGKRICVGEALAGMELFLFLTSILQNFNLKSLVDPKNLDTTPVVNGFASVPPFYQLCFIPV

In experiment [10] the target is Cytochrome P450 3A4 (Homo sapiens) (UniProt P08684). Kind of experiment: qHTS Assay for Inhibitors and Substrates of Cytochrome P450 3A4 (AID 884; active = well fitted curve in the direction sought with a large enough effect; an effect the other way counts as inactive or inconclusive; note: nearly all actives have a fitted effect of over 50% in size; note: potency is the fitted concentration of half-maximal effect). Particulars: recombinant CYP3A4, Luciferin-PPXE luminescence; series mostly up to 57.1 µM. The procedure, abridged:
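Luminescent readout of luciferin produced by CYP3A4 (20 nM) dealkylation of Luciferin-PPXE, 25 uM (its KM). NADPH-driven reaction ran 60 min at RT after 10 min compound preincubation; data scaled to 57 uM ketoconazole as 100% inhibition.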

Experiment [11] shares this target. Kind of experiment: qHTS Assay for Activators of Cytochrome P450 3A4 (AID 885; active = well fitted curve in the direction sought with a large enough effect; an effect the other way counts as inactive or inconclusive; note: nearly all actives have a fitted effect of over 65% in size; note: potency is the fitted concentration of half-maximal effect). Particulars: recombinant CYP3A4, Luciferin-PPXE luminescence, 60 min; series mostly up to 57.1 µM. The procedure, abridged:
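CYP3A4 activity: Luciferin-PPXE O-dealkylation, 25uM substrate, 200mM KPO4, RT throughout. Read-out is luciferase luminescence; higher values reflect activation.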

Experiment [12] is described as follows: qHTS Assay for Lipid Storage Modulators (AID 1519; calls by dose curve). The following applies: Drosophila S3 cells, BODIPY lipid droplet/cell ratio, laser cytometry, cells loaded with oleic acid; for activity change, negative = inhibition: at 57.5 µM (top of the series). The procedure, abridged:
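Cells seeded at 5,000 per well were treated with compounds over a concentration series and loaded with oleic acid (400 uM, as added). Lipid droplet fluorescence (488 nm excitation, 500-530 nm channel) was read by laser-scanning cytometry and normalized to 20 uM Triacsin C.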

The nature of experiment [13]: Primary qHTS for small molecule stabilizers of the endoplasmic reticulum resident proteome: Secreted ER Calcium Modulated Protein (SERCaMP) assay (AID 1508630; active = well fitted curve in the direction sought with a large enough effect; an effect the other way counts as inactive or inconclusive; note: % is set by controls: 0 for no effect and ±100 for the full control effect). Particulars: SH-SY5Y GLuc-SERCaMP (Gaussia luciferase released on ER calcium loss) secretion, thapsigargin, luminescence; series mostly up to 38.4 µM. The procedure, abridged:
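The SH-SY5Y reporter protocol was run at 3 concentrations up to 38.3 uM (primary) or 11 concentrations (follow-up): 16 h compound, 100 nM thapsigargin for 4 h, then extracellular luciferase luminescence.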

The mark [14] stands for this setting: measured here: cell count channel max response.
Setting [15] is: measured here: lipid channel max response.

Chain of Glucocorticoid receptor (Homo sapiens) (P04150 whole entry, looked up, the tested form may be a part): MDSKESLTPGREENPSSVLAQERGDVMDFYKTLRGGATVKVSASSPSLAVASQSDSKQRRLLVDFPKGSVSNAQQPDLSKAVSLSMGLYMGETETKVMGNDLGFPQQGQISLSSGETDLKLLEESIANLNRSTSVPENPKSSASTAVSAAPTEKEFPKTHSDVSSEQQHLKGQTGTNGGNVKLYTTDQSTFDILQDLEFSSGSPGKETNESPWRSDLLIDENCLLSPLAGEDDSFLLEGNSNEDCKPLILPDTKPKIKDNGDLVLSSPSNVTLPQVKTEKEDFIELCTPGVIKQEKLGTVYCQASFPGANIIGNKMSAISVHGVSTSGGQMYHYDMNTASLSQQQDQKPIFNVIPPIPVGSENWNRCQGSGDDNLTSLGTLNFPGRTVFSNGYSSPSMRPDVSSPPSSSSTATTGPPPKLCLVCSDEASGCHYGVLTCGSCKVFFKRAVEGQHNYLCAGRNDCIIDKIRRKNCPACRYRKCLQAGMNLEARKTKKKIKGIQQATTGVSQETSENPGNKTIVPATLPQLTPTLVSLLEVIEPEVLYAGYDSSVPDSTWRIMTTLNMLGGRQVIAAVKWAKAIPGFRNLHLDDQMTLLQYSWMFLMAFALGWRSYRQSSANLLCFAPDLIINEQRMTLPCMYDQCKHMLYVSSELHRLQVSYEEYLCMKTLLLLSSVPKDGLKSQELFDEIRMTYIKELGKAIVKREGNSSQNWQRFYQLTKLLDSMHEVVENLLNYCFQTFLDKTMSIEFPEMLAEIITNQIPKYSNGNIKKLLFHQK
Chain of Cytochrome P450 1A2 (Homo sapiens) (P05177 whole entry, looked up): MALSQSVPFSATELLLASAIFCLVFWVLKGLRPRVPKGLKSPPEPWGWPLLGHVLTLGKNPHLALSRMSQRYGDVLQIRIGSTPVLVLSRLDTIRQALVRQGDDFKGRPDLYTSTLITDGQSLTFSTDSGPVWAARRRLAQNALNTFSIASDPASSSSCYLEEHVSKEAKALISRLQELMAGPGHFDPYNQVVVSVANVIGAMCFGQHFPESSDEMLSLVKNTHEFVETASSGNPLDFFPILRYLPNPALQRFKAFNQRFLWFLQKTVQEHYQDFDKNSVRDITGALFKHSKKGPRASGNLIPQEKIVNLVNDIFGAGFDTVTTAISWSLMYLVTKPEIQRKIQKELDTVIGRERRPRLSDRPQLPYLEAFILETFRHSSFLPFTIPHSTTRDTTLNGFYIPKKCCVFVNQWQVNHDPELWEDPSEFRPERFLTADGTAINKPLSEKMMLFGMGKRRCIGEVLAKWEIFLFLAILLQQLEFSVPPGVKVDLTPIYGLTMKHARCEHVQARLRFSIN
Chain of Cytochrome P450 3A4 (Homo sapiens) (P08684 whole entry, looked up): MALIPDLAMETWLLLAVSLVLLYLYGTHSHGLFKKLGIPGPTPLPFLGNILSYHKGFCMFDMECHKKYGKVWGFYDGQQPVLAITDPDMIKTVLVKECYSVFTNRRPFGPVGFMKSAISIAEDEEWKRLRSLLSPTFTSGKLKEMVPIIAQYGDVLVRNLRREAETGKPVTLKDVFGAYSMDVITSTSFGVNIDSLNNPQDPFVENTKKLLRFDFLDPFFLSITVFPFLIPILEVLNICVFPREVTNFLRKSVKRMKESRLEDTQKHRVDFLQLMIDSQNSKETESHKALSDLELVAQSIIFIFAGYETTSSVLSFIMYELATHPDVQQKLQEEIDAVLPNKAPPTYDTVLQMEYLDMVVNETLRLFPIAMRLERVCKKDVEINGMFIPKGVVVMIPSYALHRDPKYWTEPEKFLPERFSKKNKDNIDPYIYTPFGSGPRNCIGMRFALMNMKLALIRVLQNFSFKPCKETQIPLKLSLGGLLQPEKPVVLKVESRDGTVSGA

On to `COc1ccc(C(=O)N2CCC3(CCCN(Cc4ccncc4)C3)CC2)cc1`, for which the Potency is > 11.4 µM (inactive) in experiment [1], > 46 µM (inactive) in experiment [6], 3.16 µM (active) in experiment [9] and 7.94 µM (active) in experiment [10]. The activity change, negative = inhibition in experiment [2] was -3.23% (inactive); in experiment [4], -17.9% (inactive); in experiment [12], 3.4% (inactive). Besides, the Potency result in experiment [3], in experiment [8], in [11] and in [13] was “inactive” in each case. In addition, in [5], the activity, negative = inhibition was 2.74% (inactive). Besides, the result in [7] was inactive. Further, the max response was 2.99% in [12] (setting [14]) and 8.92% in [12] (setting [15]).
Regarding `COC(=O)N1CCC2(CC1)CN(c1ccccn1)C2`, the Potency in experiment [1] was > 11.4 µM (inactive); in [6], > 46 µM (inactive); in experiment [11], 25.1 µM (active). Also, the activity change, negative = inhibition is -6.58% (inactive) in experiment [2], -21.4% (inactive) in experiment [4] and 1.4% (inactive) in experiment [12]. For the same compound, the Potency entry in experiment [3], in experiment [8], in [10] and in [13] was “inactive” throughout. In addition, the activity, negative = inhibition in [5] was 9.9% (inactive). In experiment [7], the outcome was inactive. The max response is 2.42% in experiment [12] (setting [14]) and 5.09% in [12] (setting [15]).
Take `O=C(Nc1ccccc1)N1CCCC2(CCN(C(=O)c3ccco3)CC2)C1`: the Potency is > 11.4 µM (inactive) in experiment [1], 20 µM (active) in experiment [3] and > 46 µM (inactive) in [6]. The results for the activity change, negative = inhibition in experiment [2], in experiment [4] and in experiment [12] were -8.89% (inactive), -7.1% (inactive) and 4.55% (inactive), respectively. Also, in experiment [5], the activity, negative = inhibition was -4.1% (inactive). In [7], the outcome was inactive. For the same compound, the Potency result in experiment [8], in experiment [11] and in experiment [13] was “inactive” in each case. For the same compound, the results for the max response in experiment [12] (setting [14]) and in experiment [12] (setting [15]) were 12% and 20.3%, respectively.
As to `O=C(c1cccc(F)c1)N1CCC2(CC1)CCN(c1cccc(-c3ccccc3)c1)CC2`, the Potency in [1] is > 11.4 µM (inactive); in [3], 20 µM (active); in [6], > 46 µM (inactive); in experiment [11], 5.01 µM (active). The results for the activity change, negative = inhibition in [2], in experiment [4] and in [12] were -4.91% (inactive), 4.3% (inactive) and -5.71% (inactive), respectively. The activity, negative = inhibition in [5] was -10.4% (inactive). In experiment [7], the call was inactive. Also, the Potency result in [8], in [10] and in [13] was “inactive” throughout. The max response was -11.6% in [12] (setting [14]) and -13.5% in experiment [12] (setting [15]).
As to `CC(C)NC(=O)N1CCCC2(CCN(C(=O)c3ccncc3)CC2)C1`, the Potency in experiment [1] was > 11.4 µM (inactive); in [6], > 46 µM (inactive). For the same compound, the activity change, negative = inhibition in [2] is -8.19% (inactive); in experiment [4], 8.27% (inactive); in [12], 3.7% (inactive). Also, the Potency result in experiment [3], in experiment [8], in experiment [11] and in experiment [13] was “inactive” each time. For the same compound, in experiment [5], the activity, negative = inhibition was -5.11% (inactive). Further, the outcome in experiment [7] was inactive. Also, the max response is 13.8% in experiment [12] (setting [14]) and 22% in experiment [12] (setting [15]).
In the case of `O=C(Nc1cccc(F)c1)N1CC[C@@]2(CCCN(C(=O)c3ccco3)C2)C1`, the Potency in experiment [1] was > 11.4 µM (inactive); in [3], 25.1 µM (active); in experiment [6], > 46 µM (inactive). Moreover, the activity change, negative = inhibition in experiment [2] was 1.78% (inactive); in [4], -0.255% (inactive); in experiment [12] it was 0.339% (inactive). For the same compound, in [5], the activity, negative = inhibition is 8.88% (inactive). For the same compound, in experiment [7], the compound was called inactive. The Potency result in [8], in [11] and in [13] was “inactive” in each case. The figures for the max response in experiment [12] (setting [14]) and in experiment [12] (setting [15]) were -5.34% and -1.46%, respectively.
